Each structure is given as a SMILES string.

One test deals with Fibroblast growth factor 10 (Homo sapiens) (UniProt O15520). Put plainly: FGF10 binders on small-molecule microarrays, primary screen, biochemical, small-molecule microarray, 635 nm fluorescence (AID 1102). The settings on record: FGF10 binding, fluorescence 635 nm, higher = more signal.
Sequence of Fibroblast growth factor 10 (Homo sapiens) (O15520 whole entry, looked up): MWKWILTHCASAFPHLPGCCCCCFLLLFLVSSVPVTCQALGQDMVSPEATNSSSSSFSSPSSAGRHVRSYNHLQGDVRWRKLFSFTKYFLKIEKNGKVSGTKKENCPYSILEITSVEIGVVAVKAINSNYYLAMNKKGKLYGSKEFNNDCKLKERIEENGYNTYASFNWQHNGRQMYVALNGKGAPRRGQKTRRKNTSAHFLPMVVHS
Turning to `O=C(CS)NCCCCCNC(=O)[C@@H]1C[C@@H]2C(=O)N3CCC[C@H]3C(=O)N2[C@@H]1c1cccc(OCCO)c1`, the composite z-score was 0.453.
The same measure, in the same setting: to `COCCOC(=O)N1C(=O)[C@@]2(c3cc(C#CCCO)ccc31)[C@H](C(=O)Nc1nc3ccccc3s1)[C@H]1C(=O)O[C@H](c3ccccc3)[C@H](c3ccccc3)N1[C@@H]2c1ccccc1OCCO` belongs 1.12; to `C[C@@H]1NC(=O)[C@@]23C(=O)N[C@@H](Cc4ccccc4)C2[C@H](C)[C@@]2(C)O[C@H]2C3/C=C/C/C=C\CNC(=O)[C@@H]2CCCN2C1=O` (some centres not stated), 0.0528; to `CCC[C@@H]1C[C@@]1(CCC)[C@@H](NC(=O)OCc1ccccc1)c1ccc(-c2ccccc2)cc1`, -0.933.
With `CC[C@H]1C2=C3C(CC[C@H]4C(OCc5ccc(F)cc5C(F)(F)F)OC[C@](C)([C@@H]34)N(C(=O)OC(C)(C)C)C2)C(COC)C1COC` (some centres not stated), the composite z-score is -0.0147.
Regarding `CC(C)(C)OC(=O)CC[C@@]1(C(=O)NCc2ccccc2)N=C(c2ccc(OCCCO)cc2)O[C@@H]1c1ccccc1N=[N+]=[N-]`, the composite z-score stood at 1.39.
Same read-out and setting: for `CCC(CC)C(O)C1C=CC2C(=O)N(c3ccccc3)C(=O)C2N1Nc1ccc(C(C)C)cc1` (configuration not stated) the value was 0.663; for `C[C@H]1NC(=O)[C@@]23C(=O)N[C@@H](Cc4ccccc4)C2[C@H](C)[C@@]2(C)O[C@H]2C3/C=C/C/C=C\CNC(=O)[C@H](Cc2ccccc2)NC1=O` (some centres not stated), 0.932.
Compound `COCCOC(=O)N1C(=O)[C@@]2(c3cc(C#CC4=CCCCC4)ccc31)[C@H](C(N)=O)[C@H]1C(=O)O[C@H](c3ccccc3)[C@H](c3ccccc3)N1[C@@H]2c1ccccc1OCCO` showed a composite z-score of 1.24.
The same measure, in the same setting: to `CCOC(=O)C[C@H]1[C@H](OC(=O)c2cc3ccccc3oc2=O)[C@@H](NC(=O)c2ccc(-c3ccccc3)cc2)c2cc(OCCCO)ccc2N1C(=O)c1ccc2ccccc2n1` belongs 0.93; to `COC(=O)[C@@]1(Cc2ccc(F)cc2)[C@H]2c3cc(C(=O)N(C)C)n(Cc4cc(F)cc5c4OCOC5)c3C[C@H]2CN1C(=O)c1ccccc1`, 0.87; to `COC(=O)[C@@]1(Cc2ccccc2)[C@@H]2C(=CC(=O)[C@H]2CC(=O)C(=O)N(C)C)CN1C(=O)c1ccccc1`, 0.473.
The same measure, in the same setting: to `CN1C(=O)C2C=CC(C(O)c3ccc(F)cc3)N(Nc3ccccc3)C2C1=O` (configuration not stated) belongs 0.0186; to `CCCC[C@@H]1C[C@H]1[C@@H](NC(=O)c1ccccc1)c1ccc(C(F)(F)F)cc1`, -0.896; to `COc1ccc([Si](C)(C)[C@H]2[C@H](CCn3cc([C@H](O)c4ccccc4)nn3)O[C@@]3(C(=O)N(Cc4ccc(N5C(=O)c6cccc7cccc5c67)cc4)c4ccccc43)[C@@H]2C)cc1`, 0.324.
Turning to `C[N+](C)(C)CCCC[C@@H]1NC(=O)[C@H]2C[C@@H](C(=O)NCCCCCCN)[C@@H](c3ccc(O)cc3)N2C1=O`, the composite z-score was determined as 0.687.
The same measure, in the same setting: for `O[C@@H](Cc1ccccc1)[C@@H](/C=C/C1CC1)N(CC#Cc1ccccc1)Cc1cccc(Cl)c1` the value was -1.72; for `CCOC(=O)C[C@H]1[C@H](OC(=O)c2ccccc2-c2ccccc2)[C@@H](NC(=O)c2ccc(-c3ccccc3)cc2)c2cc(OCCCO)ccc2N1C(=O)c1ccc2ccccc2n1`, 0.948; for `CN(C)c1ccc(C(O)C2C=CC3C(=O)N(c4ccccc4)C(=O)C3N2Nc2ccc([N+](=O)[O-])cc2)cc1` (configuration not stated), 0.704.
`COC(=O)[C@@]1(Cc2ccc(OC)cc2)[C@H]2c3cc(C(=O)N4CCCC4)n(Cc4c(-c5ccccc5)noc4C)c3C[C@H]2CN1C(=O)c1ccccc1`: the composite z-score came out at 1.4.
Take `COc1ccc(-c2nc(-c3ccccc3)c3c(c2C)CO[Si]3(C(C)C)C(C)C)cn1`: the composite z-score was 0.984.
Consider `O=C1O[C@@H](c2ccccc2)[C@@H](c2ccccc2)N2[C@@H](c3ccc(O)cc3)[C@]3(C(=O)Nc4ccc(C#CC5=CCCCC5)cc43)[C@@H](C(=O)NC[C@H](O)c3ccccc3)[C@H]12`, for which the composite z-score was determined as 1.41.
In turn, `CO[C@H]1O[C@H](CO)[C@@H](OC(=O)Nc2ccccc2-c2ccccc2)[C@H](OC(=O)Nc2ccc3c(c2)OCO3)[C@H]1OC(=O)Nc1ccc2c(c1)OCO2` showed a composite z-score of 1.24.
Consider `COC(=O)[C@@]1(Cc2ccc(F)cc2)[C@H]2c3cc(C(=O)N4CCCC4)n(CCN4CNCC4=O)c3C[C@H]2CN1C(=O)c1ccccc1`, for which the composite z-score is -0.142.
The compound `CN(C)CCCNC(=O)[C@@H]1c2ccccc2C(=O)N(Cc2ccccc2Cl)[C@H]1c1ccc(CO)cc1` showed a composite z-score of -0.497.

Another test relates to glycogen synthase kinase-3 (GSK3A per assay name; protocol says GSK3B). Put plainly: GSK3 binders on small-molecule microarrays, primary screen, biochemical, small-molecule microarray, 635 nm fluorescence, GSK3A (AID 1103). Note: the record names both GSK3A and GSK3B. To be noted: small-molecule microarray binding, fluorescence 635 nm; higher = more signal.
Compound `COc1cc2c(cc1O)C(C)N(Cc1ccc([N+](=O)[O-])o1)CC2` (configuration not stated) gave a composite z-score of 0.899.
On to `COCCOC(=O)N1C(=O)[C@@]2(c3cc(C#Cc4ccc(OC)cc4)ccc31)[C@H](c1ccc(O)cc1)N1[C@H](c3ccccc3)[C@H](c3ccccc3)OC(=O)[C@H]1[C@@H]2C(=O)N1CCCCCCC1`, for which the composite z-score is -0.151.
On to `COc1ccc([Si](C)(C)[C@@H]2[C@@H](CC(=O)N(CCO)Cc3ccccc3)O[C@]3(C(=O)N(Cc4cccc(N5C(=O)c6cccc7cccc5c67)c4)c4ccccc43)[C@H]2C)cc1`, for which the composite z-score was -0.727.
`Cc1ccc(S[C@]2(C(=O)O)CC(=O)N(Cc3ccccc3Cl)[C@@H]2c2ccc(CO)cc2I)cc1`: the composite z-score worked out at 0.202.
Take `COC(=O)C1=CC(CCCO)=CC(C2CC2)N(C)C=C1C(=O)OC` (configuration not stated): the composite z-score is -0.302.
Still for that read-out and setting: for `COCCOC(=O)N1C(=O)[C@@]2(c3cc(C#CCC(C(=O)OC)C(=O)OC)ccc31)[C@H](C(=O)N1CCc3cc(OC)c(OC)cc3C1)[C@H]1C(=O)O[C@H](c3ccccc3)[C@H](c3ccccc3)N1[C@@H]2c1ccc(OCCO)cc1` the value was 1.31.
Same read-out and setting: to `COc1ccc([Si](C)(C)[C@H]2[C@H](CCO)O[C@@]3(C(=O)N(Cc4cccc(N5C(=O)COc6ccccc65)c4)c4ccccc43)[C@@H]2C)cc1` belongs -0.585.
On the same count and under the same terms, for `CN(C)CCCNC(=O)[C@@]1(C)c2ccccc2C(=O)N(Cc2ccccc2)[C@H]1c1ccc(CO)cc1` the value was -0.35.
As to `COC(=O)c1c2oc(c1C(=O)OC)C(=O)N(Cc1ccccc1)Cc1cn(nn1)C[C@H](Cc1ccccc1)NC(=O)N[C@H](CO)CC2`, the composite z-score was 0.278.
Take `[N-]=[N+]=NCc1ccccc1[C@H]1OC(c2ccc(OCCCO)cc2)=N[C@@]1(CCS(=O)(=O)c1ccccc1)C(=O)N1CCCCC1`: the composite z-score amounted to 1.28.
Same read-out and setting: for `O=C(CS)NCCCCCNC(=O)[C@@H]1C[C@@H]2C(=O)N3CCC[C@H]3C(=O)N2[C@@H]1c1cccc(OCCO)c1` the value was 0.649; for `COCCOC(=O)N1C(=O)[C@@]2(c3cc(C#CCCO)ccc31)[C@H](C(=O)Nc1nc3ccccc3s1)[C@H]1C(=O)O[C@H](c3ccccc3)[C@H](c3ccccc3)N1[C@@H]2c1ccccc1OCCO`, 1.08; for `C[C@@H]1NC(=O)[C@@]23C(=O)N[C@@H](Cc4ccccc4)C2[C@H](C)[C@@]2(C)O[C@H]2C3/C=C/C/C=C\CNC(=O)[C@@H]2CCCN2C1=O` (some centres not stated), -0.438.
On the same count and under the same terms, to `CCC[C@@H]1C[C@@]1(CCC)[C@@H](NC(=O)OCc1ccccc1)c1ccc(-c2ccccc2)cc1` belongs -1.74; to `CC[C@H]1C2=C3C(CC[C@H]4C(OCc5ccc(F)cc5C(F)(F)F)OC[C@](C)([C@@H]34)N(C(=O)OC(C)(C)C)C2)C(COC)C1COC` (some centres not stated), -0.652.
In turn, `CC(C)(C)OC(=O)CC[C@@]1(C(=O)NCc2ccccc2)N=C(c2ccc(OCCCO)cc2)O[C@@H]1c1ccccc1N=[N+]=[N-]` gave a composite z-score of 1.18.
For the compound `CCC(CC)C(O)C1C=CC2C(=O)N(c3ccccc3)C(=O)C2N1Nc1ccc(C(C)C)cc1` (configuration not stated), the composite z-score stood at 1.17.
With `C[C@H]1NC(=O)[C@@]23C(=O)N[C@@H](Cc4ccccc4)C2[C@H](C)[C@@]2(C)O[C@H]2C3/C=C/C/C=C\CNC(=O)[C@H](Cc2ccccc2)NC1=O` (some centres not stated), the composite z-score turned out to be 0.138.
Same read-out and setting: for `COCCOC(=O)N1C(=O)[C@@]2(c3cc(C#CC4=CCCCC4)ccc31)[C@H](C(N)=O)[C@H]1C(=O)O[C@H](c3ccccc3)[C@H](c3ccccc3)N1[C@@H]2c1ccccc1OCCO` the value was 1.32; for `CCOC(=O)C[C@H]1[C@H](OC(=O)c2cc3ccccc3oc2=O)[C@@H](NC(=O)c2ccc(-c3ccccc3)cc2)c2cc(OCCCO)ccc2N1C(=O)c1ccc2ccccc2n1`, 1.01; for `COC(=O)[C@@]1(Cc2ccc(F)cc2)[C@H]2c3cc(C(=O)N(C)C)n(Cc4cc(F)cc5c4OCOC5)c3C[C@H]2CN1C(=O)c1ccccc1`, 0.427.
`COC(=O)[C@@]1(Cc2ccccc2)[C@@H]2C(=CC(=O)[C@H]2CC(=O)C(=O)N(C)C)CN1C(=O)c1ccccc1` showed a composite z-score of 0.982.
Turning to `CN1C(=O)C2C=CC(C(O)c3ccc(F)cc3)N(Nc3ccccc3)C2C1=O` (configuration not stated), the composite z-score is -0.433.
Same read-out and setting: for `CCCC[C@@H]1C[C@H]1[C@@H](NC(=O)c1ccccc1)c1ccc(C(F)(F)F)cc1` the value was -1.74.
The same measure, in the same setting: to `COc1ccc([Si](C)(C)[C@H]2[C@H](CCn3cc([C@H](O)c4ccccc4)nn3)O[C@@]3(C(=O)N(Cc4ccc(N5C(=O)c6cccc7cccc5c67)cc4)c4ccccc43)[C@@H]2C)cc1` belongs -0.509; to `C[N+](C)(C)CCCC[C@@H]1NC(=O)[C@H]2C[C@@H](C(=O)NCCCCCCN)[C@@H](c3ccc(O)cc3)N2C1=O`, 1.3; to `O[C@@H](Cc1ccccc1)[C@@H](/C=C/C1CC1)N(CC#Cc1ccccc1)Cc1cccc(Cl)c1`, -1.01.
On the same count and under the same terms, to `CCOC(=O)C[C@H]1[C@H](OC(=O)c2ccccc2-c2ccccc2)[C@@H](NC(=O)c2ccc(-c3ccccc3)cc2)c2cc(OCCCO)ccc2N1C(=O)c1ccc2ccccc2n1` belongs 0.749.
In turn, `CN(C)c1ccc(C(O)C2C=CC3C(=O)N(c4ccccc4)C(=O)C3N2Nc2ccc([N+](=O)[O-])cc2)cc1` (configuration not stated) yielded a composite z-score of 1.29.
In the case of `COC(=O)[C@@]1(Cc2ccc(OC)cc2)[C@H]2c3cc(C(=O)N4CCCC4)n(Cc4c(-c5ccccc5)noc4C)c3C[C@H]2CN1C(=O)c1ccccc1`, the composite z-score worked out at 0.495.
Still for that read-out and setting: to `COc1ccc(-c2nc(-c3ccccc3)c3c(c2C)CO[Si]3(C(C)C)C(C)C)cn1` belongs 0.729; to `O=C1O[C@@H](c2ccccc2)[C@@H](c2ccccc2)N2[C@@H](c3ccc(O)cc3)[C@]3(C(=O)Nc4ccc(C#CC5=CCCCC5)cc43)[C@@H](C(=O)NC[C@H](O)c3ccccc3)[C@H]12`, 1.28.

For the origin of these results see PubChem BioAssay.
